Results with a measured potency or affinity are listed apart. Activity calls are given as the source filed them. Cut-off not given; nearly all actives show IC50 up to about 0.98 µM.

For the experiment, the target named is Calcium-dependent protein kinase 1 (Plasmodium falciparum (isolate 3D7)) (UniProt P62344). As to the kind of experiment: PfCDPK1 kinase inhibitors, biochemical, TCAMS library (AID 1159585).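 Further: inhibitors leave more ATP so luminescence rises with inhibition.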 The conditions noted are these: recombinant PfCDPK1, Kinase-Glo ATP depletion luminescence.
Chain of Calcium-dependent protein kinase 1 (Plasmodium falciparum (isolate 3D7)) (P62344 whole entry, looked up): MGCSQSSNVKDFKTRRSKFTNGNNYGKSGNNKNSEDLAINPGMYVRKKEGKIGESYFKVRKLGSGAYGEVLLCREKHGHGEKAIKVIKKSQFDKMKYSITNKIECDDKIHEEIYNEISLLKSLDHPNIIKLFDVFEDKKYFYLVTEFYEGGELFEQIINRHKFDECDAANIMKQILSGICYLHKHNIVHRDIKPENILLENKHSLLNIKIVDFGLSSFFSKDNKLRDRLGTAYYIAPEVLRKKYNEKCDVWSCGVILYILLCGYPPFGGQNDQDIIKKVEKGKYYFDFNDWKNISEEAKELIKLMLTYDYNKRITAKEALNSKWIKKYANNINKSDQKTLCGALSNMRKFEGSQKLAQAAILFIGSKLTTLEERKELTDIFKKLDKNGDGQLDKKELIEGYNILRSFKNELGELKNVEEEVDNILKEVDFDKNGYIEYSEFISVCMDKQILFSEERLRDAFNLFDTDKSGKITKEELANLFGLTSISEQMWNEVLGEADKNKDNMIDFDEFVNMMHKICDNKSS
`Cc1ccccc1C1CCN(C2CCC(NC(=O)/C=C/c3ccc(C(F)(F)F)cc3)CC2)CC1` (stereo not given): the outcome was inactive.
On to `Cc1ccoc1C(=O)Nc1ccc(-c2cccc(-c3nc4c(C)cccc4[nH]3)c2)cc1`, for which the outcome was inactive.
`CCCNCc1ccc(-c2ccc(CN(C(=O)c3nn(-c4ccccc4)nc3C)C(C)CN(C)C)cc2)nc1` (stereo not given): the result was inactive.
For `O=C(Cn1c(CCc2cccc(F)c2F)nc(=O)c2ccccc21)N(Cc1ccc(-c2ccc(C(F)(F)F)cc2)cc1)C1CCN(C2=NCCS2)CC1`, the outcome was inactive.
Take `COc1cc2nc(NCCc3ccccc3)nc(NCc3nccs3)c2cc1OC`: the outcome was inactive.
The value for `COc1ccc(-c2ccc(NC(=O)c3cccc(C#N)c3)cc2)cc1CN1CCN(C)CC1` was “inactive”; that for `O=C(/C=C/c1cccc2c1OCO2)Nc1ccnc2ccncc12` was “inactive”.
To `Cc1cc(N2CCN(C)CC2)nc2ccc(NC(=O)Cc3cccc(C(F)(F)F)c3)cc12` belongs “inactive”.
For `Nc1nc(N)c2c(ccc3nn(Cc4cccnc4)cc32)n1`, the outcome was inactive.
The value for `COc1ccc(-c2ccc(NC(=O)c3cccc(C#N)c3)cc2)cc1CN1CCCC(C(N)=O)C1` (stereo not given) was “inactive”; that for `Cc1cc2nc(-c3ccc(C(=O)NCc4ccc(Cl)c(Cl)c4)cc3)[nH]c2cc1C` was “inactive”.
The value for `O=C(Nc1cccc(Cl)c1Cl)N[C@H]1CCN(CCCCCNC(=O)[C@@H]2C[C@H]2c2ccc(Cl)c(Cl)c2)C1` was “inactive”; that for `O=C(Nc1ccc(CC(=O)N2CCc3cc(Cl)c(N4CCN(C/C=C/c5ccccc5)CC4)cc32)cc1)Nc1cccc([N+](=O)[O-])c1` was “inactive”.
To `NC1CCCN(Cc2ccc(-c3cccc(-c4nc5ccccc5[nH]4)c3)cc2)C1` (stereo not given) belongs “inactive”.
As to `O=C(Nc1cccc(Cl)c1N1CCOCC1)C(Cl)(Cl)Cl`, the outcome was inactive.
Regarding `O=S(=O)(c1cccc(F)c1)c1ccc(Nc2ncnc3cc(Br)sc23)cc1Cl`, the result was inactive.
As for `CCOC(=O)c1ccc(NC(=O)Nc2ccc(-c3ccc(-c4nc5ccccc5[nH]4)cc3)cc2)cc1`, the result was inactive.
Take `Cc1[nH]c(C)c(-c2ccc(-c3ccccc3F)nc2)c(=O)c1Br`: the outcome was inactive.
Take `CCOc1cc(C(=O)NCCCN2CCN(c3cccc(Cl)c3)CC2)ccc1-c1nc2cc(Cl)c(F)cc2[nH]1`: the outcome was inactive.
As to `CC(C)CCN1CCC(Oc2ccc(NC(=O)c3ccco3)cc2Cl)CC1`, the outcome was inactive.
To `Cc1ccc(Nc2ccnc(Nc3ccc(F)c(Cl)c3)n2)cc1O` belongs “inactive”.
To `CCOc1c(CCNCCCCNCCc2ccc3ccccc3c2OCC)ccc2ccccc12` belongs “inactive”; to `CC(=O)Oc1cc(C)ccc1C1CCN(CCCCNC(=O)c2ccc(NC(=O)c3ccc(Cl)cc3)cc2)CC1`, “inactive”; to `Cc1cc(C)c2[nH]cc(C(=O)O)c(=O)c2c1`, “inactive”.
The value for `CN1CCC(Oc2ccc(CN3CC[C@H](NC(=O)c4ccc(F)c(F)c4)C3)c3ccccc23)C1` (stereo not given in full) was “inactive”.
Turning to `CC(C)Nc1cc(C(=O)N[C@@H](Cc2ccccc2)[C@H](O)CNC(C)(C)c2cccc(C(F)(F)F)c2)cc(N2CCCCS2(=O)=O)c1`, the outcome was inactive.
The value for `COc1ccc2c(NN=Cc3ccccn3)ccnc2c1` was “inactive”; that for `O=C(Nc1ccc(-c2csc3nccn23)cc1)c1ccc(Cl)cc1` was “inactive”.
The value for `CCOCCCNc1ncc(-c2ccsc2)c(-c2nc(C)cs2)n1` was “inactive”; that for `CCc1c(CCNCCCCCCNCCc2ccccc2)ccc(OC)c1OC` was “inactive”.
With `Nc1nc(N)c2c3c(cnc2n1)CCCC3`, the result was inactive.
To `Cc1nc2ccc([N+](=O)[O-])cc2c(=O)n1OCc1ccccc1` belongs “inactive”.
To `OCC(c1ccccc1)n1c(COc2ccc(Cl)cc2)nc2c(OCCCN3CCCCC3)cccc21` (stereo not given) belongs “inactive”; to `COc1ccc2nccc([C@@H](O)CN3CCC(NCc4nc5c([N+](=O)[O-])cccc5[nH]4)CC3)c2c1`, “inactive”; to `CCC1(CC)N=C(N)N=C(N)C1c1ccc(Cl)c(Cl)c1` (stereo not given), “inactive”.
To `COc1c(C2CCN(CCCCNC(=O)c3ccc(-c4ccc(Cl)cc4)cc3)CC2)ccc2c1C(C)(C)CCC2(C)C` belongs “inactive”.
On to `CCOC(=O)c1cccc(NC(=O)Nc2cc(C)nc3ccccc23)c1`, for which the outcome was inactive.
To `O=C(Nc1ccc([N+](=O)[O-])cc1)Nc1nc2ccc(Cl)cc2s1` belongs “inactive”; to `COc1ccccc1N1CCN(Cc2c(NC(C)=O)sc(C)c2C)CC1`, “inactive”.
Take `COc1ccc(C=NNc2nc3ccccc3[nH]2)cc1O`: the result was inactive.

For the origin of these results see PubChem BioAssay.
